Laboratory results published in PubChem BioAssay AID1626 (SRMLSC, 2009).
Where “and” joins values, the source holds several entries; their conditions need not be identical. Equal entries are not always repeated. The campaign covered roughly 220,000 compounds. About 2,000 (0.91%) were called active. Not shown: some 2% with an inconclusive outcome. Rule as the data show it: inconclusive = inhibition above about 80% without an active follow-up result; inactive = below that; test concentration not stated here. The list is a sample of the results. Entries with a potency or affinity are not part of this list.

Assay: M. tuberculosis H37Rv growth inhibitors, H37Rv strain (AID 1626);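 also: bacteria incubated seven days before Alamar blue readout; 0% = bacteria only wells and 100% = bacteria with antibiotic wells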
Conditions: stronger effect = higher value, concentration not given here

Compound | inhibition
CCOC(=O)C1CCN(Cc2nnnn2CCc2ccccc2)CC1 | -3.91% (inactive)
Nc1nc2nccc(-c3ccco3)n2n1 | -5.94% (inactive)
CC(C)OC(=O)C(C)Nc1n[nH]c(=S)[nH]c1=O (centres undefined) | -1.15% (inactive)
COc1ccc(OC)c(-n2c(-c3ccc(S(C)(=O)=O)cc3)cc(C=O)c2C)c1 | -4.11% (inactive)
c1cncc(-c2nc(NCCCn3ccnc3)c3ccccc3n2)c1 | 1.38% (inactive)
Cc1nc(NCCCn2ccnc2)c2oc3ccccc3c2n1 | 7.2% (inactive)
CCc1nc(NCCCn2ccnc2)c2oc3ccccc3c2n1 | -11.5% (inactive)
c1ccc(-c2c(-c3ccccc3)n(Cc3ccco3)c3ncnc(NCCCn4ccnc4)c23)cc1 | 25.2% (inactive)
Cc1nc(NCCCn2ccnc2)c2ccccc2n1 | -2.03% (inactive)
c1ccc(-c2oc3ncnc(NCCCN4CCOCC4)c3c2-c2ccccc2)cc1 | -8.09% (inactive)
CCOC(=O)c1cnn(CCOC(=O)c2cccs2)c1NC(=O)c1cccs1 | 7.28% (inactive)
COC(=O)c1ccc(CSc2nnc(Nc3ccc(C)cc3)s2)o1 | -4.05% (inactive)
Cc1c(Br)c([N+](=O)[O-])nn1CC(=O)c1ccccc1 | 0.16% (inactive)
Cc1ccccc1CNC(=O)CCc1ccccc1 | -2.14% (inactive)
CCc1ccc(Oc2ncnc(N)c2[N+](=O)[O-])cc1 | -1.27% (inactive)
NC(=O)c1cc2n(n1)C(C(F)(F)F)CC(c1ccco1)N2 (centres undefined) | -17% (inactive)
Cc1ccc2nc3c(nc2c1)-c1ccccc1C3=O | -8.47% (inactive)
Cc1ccc2nc(-c3ccccc3)c(-c3ccccc3)nc2c1 | 1.48% (inactive)
O=C(CN1CCN(S(=O)(=O)c2ccccc2)CC1)Nc1ccc2c(c1)OCO2 | -8.01% (inactive)
Nc1ncccc1OCc1cccc(C(F)(F)F)c1 | 16.6% (inactive)
COc1ccc2nc(C(F)(F)Cl)c(C#N)c(N)c2c1 | -0.68% (inactive)
COc1ccc(C(=O)N/N=C/c2ccc3cccc(O)c3n2)cc1 | 64.5% (inactive)

Compound | inhibition
O=C(O)c1ccc(/C=C/c2ccc3cccc(O)c3n2)cc1 | 74.2% (inactive)
O/N=C/c1ccc2cccc(O)c2n1 | 3.62% (inactive)
O=C(Cc1ccccc1)N/N=C/c1ccc2cccc(O)c2n1 | 22.8% (inactive)
COc1cc2c(cc1NC(=O)C(C)Sc1ccc(C)cc1)oc1ccccc12 (centres undefined) | 9.39% (inactive)
CCOC(=O)CON1C(=O)C(=O)N(OCC(=O)OCC)[C@H]2CCCC[C@H]21 | 2.73% (inactive)
COc1ccc(-c2[nH]ncc2CN2CCSCC2)c(OC)c1 | -1.11% (inactive)
COc1ccc(-n2c(SCC(=O)Nc3ccccc3)nc3c(c2=O)SCC3)cc1 | 6.14% (inactive)
CCCC(CCC)C(=O)Nc1ccncc1 | -10.4% (inactive)
C=CCC(=O)OCCCCCCOc1ccc(C(=O)O)cc1 | -13.9% (inactive)
CCCCCCOc1ccc(/C(N)=N/O)cc1 | 5.99% (inactive)
CC1(C)Cc2c(c(=S)nc(-c3ccccc3)n2CCO)CO1 | 7.44% (inactive)
O=C(O)Cc1sc(NCc2ccco2)nc1-c1ccccc1 | 8.81% (inactive)
O=C(Nc1ccc(S(=O)(=O)Nc2nccs2)cc1)C1CC(=O)N(c2ccccc2)C1 (centres undefined) | -6.74% (inactive)
COc1ccc(Br)cc1/C=N/NC(=O)c1ccco1 | -2.04% (inactive)
Cc1ccc(CNC(=O)C(=O)Nc2nccs2)cc1 | 10.4% (inactive)
O=C(NCc1ccc(Cl)cc1)C(=O)Nc1nccs1 | 1.96% (inactive)
CC(/C=C\c1cccnc1)=C/C(=O)O | 1.6% (inactive) and 0.21% (inactive)
O=C(/C=C/c1cccnc1)c1ccc(NC(=O)c2cccc(Br)c2)cc1 | 8.79% (inactive)
O=C(O)CCC(=O)/C=C/c1ccccc1 | -6.33% (inactive)
O=C(O)/C=C/c1cccnc1 | -0.59% (inactive)
O=C(/C=C/c1ccccc1)NC(=O)c1ccccc1O | -10.8% (inactive)
Cc1cccc(NC(=O)c2cccnc2)c1 | 1.57% (inactive)

Compound | inhibition
CC(/C=C\c1ccccc1)=C/C(=O)O | 2.72% (inactive)
O=C(/C=C/c1ccc(Br)cc1)NC(=O)c1ccccc1O | 5.02% (inactive)
CCC/C=N/NC(=O)c1cc(Br)ccc1O | -8.13% (inactive)
COc1cccc(-c2nc(N3CCN(c4ccccc4)CC3)c3ccccc3n2)c1O | -0.61% (inactive)
CN1C=CC=C/C1=C1\SC(=S)N(CC(=O)O)C1=O | -3.47% (inactive)
Cc1cccc(Cc2nnc(CCC(=O)NCc3ccncc3C)o2)c1 | -3.05% (inactive)
O=C(C1=NN[C@@H]2C(=O)N(c3cccc(C(F)(F)F)c3)C(=O)[C@H]12)c1cnccn1 | -13.3% (inactive)
S=C1NC(c2cccs2)=CC(c2ccc(Br)cc2)N1 (centres undefined) | 12.7% (inactive)
COc1ccc(CC(=O)OCC(=O)Nc2cccc(Cl)c2)cc1 | -0.87% (inactive)
CC(C)(CN1CCCCC1)NS(=O)(=O)c1ccc(Cl)cc1 | 3.88% (inactive)
CN(C)/C=C(\C#N)C(=O)Nc1ccc(F)cc1 | -3.02% (inactive)
O=C(COC(=O)CNC(=O)c1cccc([N+](=O)[O-])c1)Nc1cccc(S(=O)(=O)N2CCCC2)c1 | -1.39% (inactive)
C#CCOCCOCCOCCNc1nc(N2CCN(C(=O)C([C@@H](C)CC)n3cc(C(N)CO)nn3)CC2)nc(N2CCN(C(=O)C([C@@H](C)CC)n3cc(C(N)COC(=O)C(F)(F)F)nn3)CC2)n1 (some centres undefined) | -11.1% (inactive)
CCOC(=O)NC(=O)c1cn(Nc2ncc(Cl)cc2C(F)(F)F)c(=O)[nH]c1=O | -8.73% (inactive)
CCOC(=O)N1CCC(NC(=O)Cn2c3c(c(-c4ccccc4Cl)cc2=O)CCC3)CC1 | -2.35% (inactive)
CCOC(=O)Cn1c2c(c(=N)c3c1CCC3)CCCC2 | -4.08% (inactive)
CCNC(=S)N1CCC(c2nc3ccccc3s2)CC1 | -0.93% (inactive)
O=C(NCc1cccnc1)c1cccc(S(=O)(=O)N2CCOCC2)c1 | 0.09% (inactive)
c1ccc2c(c1)CCc1c-2nc2ccccc2c1N1CCOCC1 | 4.28% (inactive)
COc1ccc2c(-c3ccccc3)cc(N3CCOCC3)nc2c1 | -14.6% (inactive)
